Source: PubChem (National Center for Advancing Translational Sciences (NCATS))
JMJD2A Tudor: JMJD2A Tudor domain (human) inhibition; Potency, µM (titrated, usually from 114 µM), for inactives: top-dose activity change, negative = inhibition, usual class: inhibitors; O75164; AlphaScreen JMJD2A-Tudor / H3K4me3 peptide binding; hit rate 4.4% among 390,000; further: on the % scale 0 is the no-effect control and ±100 the full control effect; nearly all actives have a fitted effect of over 50% in size
BAZ2B block: blocks human BAZ2B; Q9UIF8; AlphaScreen BAZ2B-H3K14Ac peptide displacement; Potency, µM (top dose mostly 114 µM), without a hit: at the highest dose activity change, negative = inhibition, usual class: inhibitors; hit rate 4.4% among 360,000; AID 504333; further: on the % scale 0 is the no-effect control and ±100 the full control effect; nearly all actives have a fitted effect of over 60% in size
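In this displacement format the biotinylated H3(5-23) peptide acetylated at Lys14 serves as ligand at 50 nM, with BAZ2B at 50 nM in PBS pH 7.4 containing 0.01% Tween-20. Donor and acceptor beads are 10 ug/mL final.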
G9a block: inhibitors of human histone lysine methyltransferase G9a. hit rate 8.8% among 350,000. Potency, µM (titrated, usually from 102 µM), for the others: at the highest dose activity, negative = inhibition, hits mostly inhibitors. Q96KQ7. G9a H3K9 monomethylation, AlphaScreen, 2 h. AID 504332; further: on the % scale 0 is the no-effect control and ±100 the full control effect; nearly all actives have a fitted effect of over 75% in size
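Quantitative HTS format: methyltransferase activity on a biotin-tagged H3K9 peptide is measured by AlphaScreen, using a rabbit anti-monomethyl-H3K9 antibody with streptavidin donor and anti-IgG acceptor beads. Final levels are 20 nM enzyme, 500 nM peptide, 20 uM SAM; 2 h RT.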
Sfp inh: blocks B. subtilis Sfp PPTase activity; Biochemical Sfp PPTase activity, qHTS; Potency, µM, for the others: largest response in the series, negative = inhibition, most hits filed as inhibitors; AID 1490; hit rate 3.5% among 310,000; Q9F4F7;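 further: the enzyme is Sfp with the accession as filed and its product quenches rhodamine fluorescence; 0% = enzyme reaction without inhibitor and -100% = no enzyme wells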
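Step 1, compound plus 15 nM Sfp-PPTase, 15 min, room temperature. Step 2, add rhodamine-CoA (5 uM) and BHQ-2-YbbR (12.5 uM). Step 3, read 525/598 nm fluorescence at 0 and 30 min.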
HP1b chromo inh: blocks HP1-beta chromodomain binding to methylated histone tails; AlphaScreen HP1-beta / biotin-H3K9me3 peptide binding; hit rate 0.56% among 390,000; Potency, µM (highest dose often 114 µM), inactives show top-dose activity change, negative = inhibition, most hits filed as inhibitors; AID 540317; P83916; further: nearly all actives have a fitted effect of over 70% in size
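HP1-beta protein (50 nM final) preincubated 30 min at room temperature with biotinylated H3(1-18)K9me3 peptide (50 nM) in PBS pH 7.4, 0.01% Tween-20, then compound added for 30 min. AlphaScreen streptavidin donor/nickel chelate acceptor beads (10 ug/mL final), 30 min dark, luminescence read.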
L3MBTL1 block: inhibitors of human L3MBTL1 | AlphaScreen L3MBTL1–H3K9me1 peptide binding | Potency, µM (titrated, usually from 57.1 µM), for the others: top-dose activity, negative = inhibition, usual class: inhibitors | hit rate 0.66% among 230,000 | AID 485360; further: on the % scale 0 is the no-effect control and ±100 the full control effect; nearly all actives have a fitted effect of over 60% in size
Target sequence (Q9Y468 whole entry, looked up): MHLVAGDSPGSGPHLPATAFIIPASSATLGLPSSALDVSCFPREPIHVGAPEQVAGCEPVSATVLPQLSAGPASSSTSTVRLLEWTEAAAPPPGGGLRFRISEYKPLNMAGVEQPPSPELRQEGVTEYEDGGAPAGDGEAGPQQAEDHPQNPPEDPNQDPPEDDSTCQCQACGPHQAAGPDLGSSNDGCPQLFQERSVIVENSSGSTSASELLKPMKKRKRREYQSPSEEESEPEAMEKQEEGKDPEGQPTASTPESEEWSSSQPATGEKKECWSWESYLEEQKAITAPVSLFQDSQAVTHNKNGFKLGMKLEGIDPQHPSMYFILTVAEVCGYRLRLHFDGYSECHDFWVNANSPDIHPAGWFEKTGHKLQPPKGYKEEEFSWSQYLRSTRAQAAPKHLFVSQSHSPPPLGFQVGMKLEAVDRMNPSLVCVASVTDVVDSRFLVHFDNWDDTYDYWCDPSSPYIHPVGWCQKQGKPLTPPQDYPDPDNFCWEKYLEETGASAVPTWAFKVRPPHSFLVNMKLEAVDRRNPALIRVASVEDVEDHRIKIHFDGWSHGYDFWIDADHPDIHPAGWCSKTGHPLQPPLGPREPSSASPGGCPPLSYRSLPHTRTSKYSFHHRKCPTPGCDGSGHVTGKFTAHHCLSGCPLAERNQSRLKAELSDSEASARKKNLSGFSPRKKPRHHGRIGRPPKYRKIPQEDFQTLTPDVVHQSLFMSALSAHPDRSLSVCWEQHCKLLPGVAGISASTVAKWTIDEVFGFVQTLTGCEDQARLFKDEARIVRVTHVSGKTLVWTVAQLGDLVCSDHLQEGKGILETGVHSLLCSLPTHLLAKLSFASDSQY
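Read-out is AlphaScreen signal from streptavidin donor and nickel chelate acceptor beads (10 ug/mL final each) bridging L3MBTL1 (50 nM) and biotinylated K9-monomethylated H3(1-15) peptide (75 nM), after 30 min compound exposure at room temperature.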
* = called active by the depositor; [ ] = remark or other dose. Sampled rows, rich in hits. Any-hit rate of the full collection: about 12%. The call rests on the fitted dose curve; in most records, active means well fitted curve in the direction sought with a large enough effect; inconclusive means small, poorly fitted or top-dose-only effect, or another doubt; inactive means no such curve, though single readings can be large; an effect the other way counts as inactive or inconclusive. Potency means the concentration at half of the fitted maximal effect.

How did COc1ccc(C(=O)NC(=S)N2CCOCC2)cc1[N+](=O)[O-] do in these assays?
JMJD2A Tudor: -4%; BAZ2B block: -16%; G9a block: 35µM*; Sfp inh: -5%; HP1b chromo inh: 39%

How did Oc1ccccc1/C=N/n1cnnc1 do in these assays?
JMJD2A Tudor: 79µM*; BAZ2B block: 9%; G9a block: 50µM*; Sfp inh: -1%; HP1b chromo inh: 12%

Results for Cc1nc2sc3c(c2c(=O)o1)CC(C)(C)OC3 ?
JMJD2A Tudor: 2%; BAZ2B block: 7%; G9a block: 3%[12.7 µM]; Sfp inh: -7%; HP1b chromo inh: 24%; L3MBTL1 block: 15%

What do the screens show for `COc1cccc(C(=O)NC(=S)Nn2cnnc2)c1OC`?
JMJD2A Tudor: -6%; BAZ2B block: inconclusive; G9a block: 14µM*; Sfp inh: 22µM*; HP1b chromo inh: 15%; L3MBTL1 block: -4%

What do the screens show for `CC(C)c1ccccc1NCC(=O)N1CCN(Cc2ccccc2)CC1`?
JMJD2A Tudor: -29%; BAZ2B block: -33%; G9a block: 50µM*; Sfp inh: 9%; HP1b chromo inh: 24%

Results for Cc1cc(C)nc(Nc2nc(=O)c3ccccc3s2)n1 ?
JMJD2A Tudor: -10%; BAZ2B block: -4%; G9a block: 40µM*; Sfp inh: inconclusive; HP1b chromo inh: 17%; L3MBTL1 block: 4%

Results for COc1ccc(C(=O)N/N=C/c2cc(Br)ccc2O)cc1OC ?
JMJD2A Tudor: -19%; BAZ2B block: -14%; Sfp inh: 11%; HP1b chromo inh: inconclusive; L3MBTL1 block: -15%

Results for Cc1ccc(S(=O)(=O)N2CCN(C3CCC(c4ccccc4)CC3)CC2)cc1 (stereo not given) ?
BAZ2B block: 9%; G9a block: -6%; Sfp inh: 8%; L3MBTL1 block: -1%

What do the screens show for `CC1(C)NC(=O)N(CCOc2cccc(Cl)c2Cl)C1=O`?
JMJD2A Tudor: -2%; BAZ2B block: 7%; G9a block: 8%[59 µM]; Sfp inh: -8%; HP1b chromo inh: 64%; L3MBTL1 block: 0%

How did CCn1c(COc2ccccc2C)nnc1SCC(=O)N1CCN(c2ccccc2)CC1 do in these assays?
JMJD2A Tudor: -30%; BAZ2B block: -9%; G9a block: 10%[12.7 µM]; Sfp inh: 3%; HP1b chromo inh: 16%; L3MBTL1 block: -5%

How did Cc1ccc(C)c(N2CCN(S(=O)(=O)c3cnc(N)nc3)CC2)c1 do in these assays?
JMJD2A Tudor: -22%; BAZ2B block: -19%; G9a block: 16%[59 µM]; HP1b chromo inh: 6%[57 µM]

Results for CN(C)c1ccc(/C=N/NC(=O)c2ccccn2)cc1 ?
JMJD2A Tudor: -25%; BAZ2B block: inconclusive; Sfp inh: -19%; HP1b chromo inh: 9%; L3MBTL1 block: 1%

Results for COc1cccc(-c2nc(SCC(=O)Nc3nc(-c4ccccc4)c(C)s3)[nH]c(=O)c2C#N)c1 ?
JMJD2A Tudor: -31%; BAZ2B block: inconclusive; G9a block: inconclusive; Sfp inh: 12%; HP1b chromo inh: 8%; L3MBTL1 block: -26%

Results for COCCN(C(=O)COC(=O)/C=C/c1ccc(Cl)c(Cl)c1)c1c(N)n(Cc2ccccc2)c(=O)[nH]c1=O ?
JMJD2A Tudor: -20%; HP1b chromo inh: -22%

What do the screens show for `COc1cccc(OCc2cc(C3Nc4ccccc4C(=O)N3Cc3ccco3)ccc2OC)c1` (stereo not given)?
JMJD2A Tudor: -30%; BAZ2B block: -25%; G9a block: inconclusive; Sfp inh: 14µM*; HP1b chromo inh: 12%; L3MBTL1 block: -4%

What do the screens show for `Cc1c(C(=O)OCC(C)C)[nH]c2c1C(=O)CC(c1ccco1)C2` (stereo not given)?
JMJD2A Tudor: inconclusive; BAZ2B block: 50µM*; G9a block: 40µM*; Sfp inh: 40µM*; HP1b chromo inh: 18%; L3MBTL1 block: inconclusive

How did COc1ccc(-c2csc(NC(=O)CSc3ccc(Br)cc3)n2)c(OC)c1 do in these assays?
JMJD2A Tudor: -16%; BAZ2B block: inconclusive; G9a block: 25µM*; Sfp inh: 5%; HP1b chromo inh: 16%; L3MBTL1 block: -7%

What do the screens show for `COc1ccccc1NC(=O)Cn1c(=O)n(-c2ccc(C)cc2)c(=O)c2ccc(C(=O)NCc3ccco3)cc21`?
JMJD2A Tudor: -14%; BAZ2B block: -12%; G9a block: -7%[59 µM]; HP1b chromo inh: 11%

Results for Cc1no[n+]([O-])c1COc1ccc(/C=C2\NC(=S)NC2=O)cc1 ?
JMJD2A Tudor: -10%; BAZ2B block: -5%; G9a block: -14%; Sfp inh: 0%; HP1b chromo inh: 12%

Results for Cc1ccc(NC(=S)Nc2cccc3cnccc23)cc1C ?
JMJD2A Tudor: -34%; BAZ2B block: -36%; G9a block: -4%[12.7 µM]; Sfp inh: 40µM*; HP1b chromo inh: inconclusive; L3MBTL1 block: -23%

What do the screens show for `NCCCC[C@H](NC(=O)[C@@H](Cc1ccccc1)NC(=O)[C@H](Cc1c[nH]c2ccccc12)NC(=O)[C@@H](CCCCN)NC(=O)[C@@H](Cc1c[nH]c2ccccc12)NC(=O)[C@@H](N)Cc1cnc[nH]1)C(N)=O`?
Sfp inh: 6%

Results for COC(=O)C(/C=C/C(C)Cc1cc(Br)cc(OCc2ccccc2)c1OC)OCc1ccccc1 (stereo not given) ?
Sfp inh: -14%

Results for N#Cc1c2n(c3c(=O)[nH]cnc13)CCCC2 ?
JMJD2A Tudor: -5%; BAZ2B block: 17%; G9a block: -1%; Sfp inh: -2%; HP1b chromo inh: 15%; L3MBTL1 block: 1%

Results for Cc1csc(NC(=O)/C=C/c2ccco2)n1 ?
JMJD2A Tudor: -22%; BAZ2B block: -38%; G9a block: 20µM*; Sfp inh: -26%; HP1b chromo inh: 10%; L3MBTL1 block: -14%

Results for C/C=C/COC(=O)c1[nH]c2c(c1C)C(=O)CC(c1ccco1)C2 (stereo not given) ?
JMJD2A Tudor: 50µM*; BAZ2B block: 50µM*; G9a block: 45µM*; Sfp inh: 50µM*; HP1b chromo inh: -8%; L3MBTL1 block: inconclusive

How did Nc1nc(=S)c2[nH]cnc2[nH]1 do in these assays?
JMJD2A Tudor: 5.6µM*; BAZ2B block: -36%; G9a block: 2.2µM*; Sfp inh: -92%; HP1b chromo inh: 5%; L3MBTL1 block: -7%
